Screening data: PubChem, National Center for Advancing Translational Sciences (NCATS)
Shown is part of a subset that was picked to be rich in hits.
FBPA Giardia inh: inhibitors of Giardia lamblia fructose-1,6-bisphosphate aldolase. A8B2U2. purified Giardia FBPA. Potency, µM (highest dose often 59.6 µM), for the others: top-dose activity, negative = inhibition, actives largely listed as inhibitors. hit rate 0.71% among 290,000. AID 2451; note: potency is the fitted concentration of half-maximal effect; % is set by controls: 0 for no effect and ±100 for the full control effect; nearly all actives have a fitted effect of over 55% in size
Target sequence (A8B2U2 whole entry, looked up): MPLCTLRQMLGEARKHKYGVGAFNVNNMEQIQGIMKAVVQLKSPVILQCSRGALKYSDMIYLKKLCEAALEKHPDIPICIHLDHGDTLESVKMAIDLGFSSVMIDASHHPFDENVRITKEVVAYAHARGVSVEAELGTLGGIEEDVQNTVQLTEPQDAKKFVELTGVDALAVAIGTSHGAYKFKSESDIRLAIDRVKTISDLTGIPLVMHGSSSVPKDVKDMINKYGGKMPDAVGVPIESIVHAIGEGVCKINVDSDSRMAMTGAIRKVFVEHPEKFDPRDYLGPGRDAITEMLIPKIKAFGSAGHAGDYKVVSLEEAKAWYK
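Giardia FBPA (40 nM reagent) was preincubated 10 min at RT with compound (up to 57.5 uM final), then substrate plus GAPDH/TPI/NAD/arsenate coupling system with diaphorase/resazurin was added; resorufin fluorescence (525/598 nm) was read after 20 min.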
Sm TGR inh: S. mansoni TGR enzyme inhibition; Q962Y6; purified TGR, DTNB reduction, TNB absorbance 405 nm; Potency, µM (doses to about 114 µM), for inactives: at the highest dose activity change, negative = inhibition, actives largely listed as inhibitors; hit rate 3% among 360,000; note: potency is the fitted concentration of half-maximal effect; % is set by controls: 0 for no effect and ±100 for the full control effect; nearly all actives have a fitted effect of over 60% in size
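Kinetic colorimetric format: TGR-catalysed, NADPH-driven DTNB reduction monitored via TNB absorbance. Enzyme dispensed at 20 nM; compound exposure 15 min at room temperature before reaction start.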
TbPYK inhibitor: inhibitors of Trypanosoma brucei pyruvate kinase; Q57TT1; TbPYK enzyme, Kinase-Glo Plus ATP luminescence, 45 min; Potency, µM (titrated, usually from 76.8 µM), inactives show at the top dose activity, negative = inhibition, actives largely listed as inhibitors; hit rate 0.12% among 410,000; note: potency is the fitted concentration of half-maximal effect; % is set by controls: 0 for no effect and ±100 for the full control effect; nearly all actives have a fitted effect of over 50% in size
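Luminescence from Kinase-Glo Plus, added after a 45-minute room-temperature reaction, served as the end-point read-out. The enzyme and substrate were preincubated with compound before ADP (130 uM final) initiated turnover. Concentration-effect curves came from normalized qHTS data.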
LmPK inh: inhibitors of Leishmania mexicana pyruvate kinase; purified LmPK, Kinase-Glo ATP luminescence, 1 h; Potency, µM (series often up to 57.5 µM), for the others: at the highest dose activity change, negative = inhibition, hits mostly inhibitors; hit rate 0.37% among 290,000; AID 1721; note: potency is the fitted concentration of half-maximal effect; % is set by controls: 0 for no effect and ±100 for the full control effect
Target sequence (Q27686 whole entry, looked up): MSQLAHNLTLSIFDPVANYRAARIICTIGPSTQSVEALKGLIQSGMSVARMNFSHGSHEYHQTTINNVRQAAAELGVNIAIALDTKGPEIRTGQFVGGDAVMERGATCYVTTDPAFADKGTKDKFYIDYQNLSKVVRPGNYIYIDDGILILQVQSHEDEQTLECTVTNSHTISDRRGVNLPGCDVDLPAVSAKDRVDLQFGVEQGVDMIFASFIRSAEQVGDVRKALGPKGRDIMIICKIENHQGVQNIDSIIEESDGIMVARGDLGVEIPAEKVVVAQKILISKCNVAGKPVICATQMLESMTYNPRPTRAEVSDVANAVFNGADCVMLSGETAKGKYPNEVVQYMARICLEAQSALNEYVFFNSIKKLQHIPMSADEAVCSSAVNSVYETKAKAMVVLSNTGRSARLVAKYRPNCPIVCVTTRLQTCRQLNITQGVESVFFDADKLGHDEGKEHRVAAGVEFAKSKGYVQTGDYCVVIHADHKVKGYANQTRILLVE
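Purified LmPK (0.1 nM) converted ADP (0.1 mM) to ATP with PEP (0.5 mM) in imidazole buffer pH 7.2 with KCl and MgCl2, 1 h at room temperature. ATP was read by Kinase-Glo luminescence; data normalized to uninhibited and no-enzyme controls.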
Shiga toxin inh: Shiga toxin inhibition. Vero cells, Shiga toxin protein synthesis inhibition reporter. inhibition, % at 38.7 µM. hit rate 9.2% among 290,000. AID 2315; in the data active = inhibition mostly above about 28%, no sharp cut-off; inactive = mostly below about 43%; note: 0% is about no effect
CHX counter: counter-screen hit for Shiga toxin inhibitors, cycloheximide | max response, % | cell reporter, cycloheximide protein synthesis inhibition counterscreen | hit rate 12% among 300,000; in the data active = max response mostly above about 13%, no sharp cut-off; inactive = mostly below about 14%; note: read at 38.3 µM for the half of the compounds with a filed dose; 0% is about no effect
* = called active by the depositor; ? = inconclusive; nt = no result given; + = active, no number; [ ] = remark or other dose. Unless noted, calls come from the whole dose curve; as a rule, active = well fitted curve in the direction sought with a large enough effect; inconclusive = small, poorly fitted or top-dose-only effect, or another doubt; inactive = no such curve, though single readings can be large; an effect the other way counts as inactive or inconclusive.

SMILES | FBPA Giardia inh | Sm TGR inh | TbPYK inhibitor | LmPK inh | Shiga toxin inh | CHX counter
CCOc1cccc2cc(-c3nc4sc5c(c4c(=O)[nH]3)CCC(C(C)(C)C)C5)c(=O)oc12 (centres undefined) | nt | 0.1% | -1.1% | nt | nt | nt
O=C(COc1ccccc1Cl)Nc1ccc2c(c1)OCO2 | 1.5% | -0.8% | 6.5% | 2.6% | 71.4* | 41.8*
CC1CCc2sc(C(=O)N/N=C/c3ccc(O)cc3)cc2C1 (centres undefined) | -2.4% | -1.0% | 0.8% | 6.7% | 53.9* | 44.6*
NS(=O)(=O)c1cccc(NC(=O)c2cc3ccccc3o2)c1 | -4.2% | -0.9% | -17.2% | -15.5% | 56.1* | 25.1*
Cc1ccc(-c2nc(CS(=O)CC(=O)NCc3ccco3)c(C)o2)cc1 (centres undefined) | 3.2% | 50.1µM* | -9.6% | 4.5% | -4.7 | -2.6
O=C(Nc1nc(-c2ccccn2)cs1)c1cc2ccccc2o1 | ? | -8.7% | -7.2% | -7.4% | 58.5* | 42.3*
COc1ccc(/C=C2\N=C(C)OC2=O)cc1[N+](=O)[O-] | 0.6% | 10µM* | -8.3% | 1.6% | -3.0 | 1.1
Cn1cccc1C(=O)/C(C#N)=C/c1ccc(F)cc1 | -5.4% | 6.0% | 2.8% | -4.8% | 32.6 | 18.6*
O=C(N/N=C/c1ccc(N2CCOCC2)cc1)c1ccncc1 | nt | ? | 2.0% | nt | nt | nt
OC(c1ccc(F)cc1)c1nc(-c2cccs2)cs1 (centres undefined) | nt | nt | -1.8% | nt | nt | nt
COc1ccc(CN(CCC(c2ccccc2)c2ccco2)C(=O)c2ccco2)cc1 (centres undefined) | -3.1% | 35.5µM* | -9.2% | -4.0% | -2.0 | -0.9
O=C(COc1ccc(C(=S)N2CCOCC2)cc1Cl)Nc1ccccc1Cl | ? | -3.6% | -17.9% | 9.5% | 52.2* | 19.3*
Nc1nc(N)c(S(=O)(=O)c2ccccc2)c(Nc2ccc(F)cc2)n1 | nt | 11.9% | -3.1% | nt | nt | nt
COc1cccc(NC(=O)c2oc3ccccc3c2NC(=O)c2ccc3c(c2)OCO3)c1 | -2.4% | -13.2% | 2.4% | -10.2% | 13.4 | 3.2
CC1S/C(=N/N=C/c2ccco2)N(Cc2ccccc2)C1=O (centres undefined) | -15.2% | 35.5µM* | -2.7% | 0.3% | 99.5* | 34.9*
Cc1ccc(-c2c(C)n3c4c(=O)n(C)c(=O)n(C)c4nc3n2CCCO)cc1 | nt | -2.9% | 4.6% | nt | nt | nt
Cc1ccc(/C=N/NC(=O)c2cc(C)oc2C)cc1 | 1.6% | -7.6% | -1.7% | 12.6µM* | 60.1* | 53.4*
COc1ccc(C(=O)CSc2nnc(-c3cnccn3)n2Cc2ccco2)cc1 | -12.2% | 35.5µM* | -0.6% | 14.1% | 3.7 | -0.2
CC1CCCN(c2nc(-c3cccnc3)nc3scc(-c4ccccc4)c23)C1 (centres undefined) | 9.8% | -4.9% | 5.6% | -0.7% | 51.4* | 20.9*
COc1ccc2c(c1)Cc1sc(NC(=O)c3ccc(Cl)cc3)nc1-2 | nt | -25.2% | -25.7% | nt | nt | nt
Cc1cccc(C(=O)O/N=C(\N)c2cccc([N+](=O)[O-])c2)c1 | -4.5% | -12.9% | 2.2% | -0.7% | 98.8* | 52.9*
O=C(COc1ccccc1Cl)Nc1ccccc1C(=O)N1CCOCC1 | 5.0% | 1.0% | -20.8% | 3.7% | 28.9 | 18.1*
CCOC(=O)C(C#N)c1ccccn1 (centres undefined) | -4.5% | 6.2% | ? | -23.6% | 64.0 | 29.4*
Cc1c(C(=O)N2CCCCCC2)c(S(=O)(=O)N(Cc2ccccc2)C(C)(C)C)c(C)n1C | nt | -6.9% | -0.1% | nt | nt | nt
Oc1c(Br)cc(Br)cc1/C=N/Nc1ccc(Cl)nn1 | 18.1% | -2.6% | -15.2% | 2.1% | 19.5 | -1.8
SMILES | FBPA Giardia inh | Sm TGR inh | TbPYK inhibitor | LmPK inh | Shiga toxin inh | CHX counter
COc1ccc(-c2cn3cccnc3n2)cc1NC(=O)COc1ccccc1 | nt | 0.1% | 4.0% | nt | nt | nt
COc1ccc2ccccc2c1/C=N/NC(=O)c1cccc([N+](=O)[O-])c1 | 0.0% | 9.9% | -3.7% | 5.3% | 2.8 | 3.2
Cc1ccc(NC(=O)CC2SC3=NCCCN3C2=O)c(C)c1 (centres undefined) | -24.2% | 2.82µM* | 8.6% | -11.0% | 12.8 | -0.5
Clc1ccc(NCc2ccsc2)cc1 | ? | -16.5% | nt | -6.3% | 26.9* | 13.1*
Cc1ccc(C)c(CN2C(=O)c3ccccc3S(=O)(=O)c3ccc(C(=O)N4CCN(c5ccccc5F)CC4)cc32)c1 | nt | -3.0% | 0.7% | nt | nt | nt
O=C(NCc1ccccc1F)c1ccc2c(c1)OCO2 | -0.7% | 8.3% | -3.4% | -1.6% | 55.3 | 24.1
Cc1ccc(-n2c(=O)c3c4c(sc3n(CC(=O)c3ccc(Cl)cc3)c2=O)CCC4)cc1C | nt | 3.5% | 0.6% | nt | nt | nt
Fc1ccccc1NC(=S)Nc1cccnc1 | -11.3% | 15.8µM* | -0.1% | 2.3% | -6.9 | -1.8
O=C(c1ccco1)N1CCN(Cc2ccc(F)cc2Cl)CC1 | 4.6% | -30.4% | 1.7% | 0.2% | nt | 49.9*
NC(=O)C1(N2CCCCC2)CCN(C2CC(=O)N(CCc3ccccc3)C2=O)CC1 (centres undefined) | 11.6% | ? | -4.9% | -0.4% | -2.7 | -3.5
C(=N\Nc1ccccn1)/c1c[nH]c2ccccc12 | 0.1% | 10.8% | -19.8% | -0.6% | 88.9* | 30.2*
O=C(COc1ccc(Cl)cc1)OCc1csc(Nc2ccccc2)n1 | -6.2% | 5.0% | -1.3% | 2.1% | 17.7 | 9.8
COc1ccc2c(=O)c3ccccc3oc2c1 | -6.1% | -15.4% | -2.4% | -11.3% | 42.4* | 33.0*
O=c1/c(=C\c2cccnc2)sc2nc3ccccc3n12 | 9.2% | -3.1% | 4.8% | -2.0% | 127.2* | 31.3*
c1ccc(Nc2scc(-c3ccccc3)[n+]2Cc2ccco2)cc1 | -15.5% | 39.8µM* | -3.6% | 1.1% | 158.0* | 52.1*
Cc1ccc(OCCn2c(=O)n(C)c3ccccc32)cc1 | -7.0% | 0.2% | -3.5% | 5.9% | 104.5* | 42.3*
CCCc1cc(=O)n2c(C(=O)Nc3ccc(OCC)cc3)c(C(=O)Nc3ccc(C)cc3)sc2n1 | nt | 8.1% | -7.0% | nt | nt | nt
CC(=O)Nc1cccc(Oc2cnc3ccccc3n2)c1 | -8.6% | -24.3% | 4.1% | -1.0% | 45.7* | 17.2*
Cc1scc(C(=O)N/N=C/c2ccc(OC(C)C)cc2)c1C | -14.3% | 9.2% | 4.2% | -1.8% | 114.8* | 44.2*
CCOn1c(-n2nc(C)cc2C)nc2ccccc2c1=O | 0.2% | -7.2% | -4.9% | -4.0% | -12.8 | -4.7
CCCC(=O)N(Cc1cc(=O)[nH]c2ccccc12)c1ccc(C)cc1C | 1.6% | -2.8% | 0.0% | -1.7% | -4.3 | -3.4
CN(C)c1ccc(-c2sc(Nc3ccccc3)n[n+]2-c2ccc(F)cc2)cc1 | -14.9% | -12.3% | -7.1% | -3.7% | 50.4* | 35.9*
CN1CCN(S(=O)(=O)c2ccc(NC(=S)NC(=O)c3ccccc3)cc2)CC1 | ? | ? | -21.6% | 0.0% | 35.7 | 20.7*
O=[N+]([O-])c1ccc(Sc2ncccn2)c([N+](=O)[O-])c1 | -9.6% | 10µM* | 3.5% | 3.4% | -3.8 | -2.5
COc1cccc(CCNC(=O)CC2C(=O)NCCN2CC(C)(C)C)c1 (centres undefined) | -24.5% | ? | -3.5% | 3.1% | -3.5 | -3.8
